Hit rate of the full screen: of about 220,000 compounds, about 16,000 (7.3%) were called active. Another 25% or so got no clear call; they are omitted. Calls follow the shape of the dose curve; as a rule, active = well fitted inhibition curve with a large enough effect (not every such curve was filed as active); inconclusive = small, poorly fitted or top-dose-only effect, or another doubt; inactive = no such curve, though single readings can be large or run the other way. The entries come from a sample that favours actives as a whole.
Potency is read from the fitted curve at half-maximal effect.

Sequence of Aldehyde dehydrogenase 1A1 (Homo sapiens) (P00352 whole entry, looked up): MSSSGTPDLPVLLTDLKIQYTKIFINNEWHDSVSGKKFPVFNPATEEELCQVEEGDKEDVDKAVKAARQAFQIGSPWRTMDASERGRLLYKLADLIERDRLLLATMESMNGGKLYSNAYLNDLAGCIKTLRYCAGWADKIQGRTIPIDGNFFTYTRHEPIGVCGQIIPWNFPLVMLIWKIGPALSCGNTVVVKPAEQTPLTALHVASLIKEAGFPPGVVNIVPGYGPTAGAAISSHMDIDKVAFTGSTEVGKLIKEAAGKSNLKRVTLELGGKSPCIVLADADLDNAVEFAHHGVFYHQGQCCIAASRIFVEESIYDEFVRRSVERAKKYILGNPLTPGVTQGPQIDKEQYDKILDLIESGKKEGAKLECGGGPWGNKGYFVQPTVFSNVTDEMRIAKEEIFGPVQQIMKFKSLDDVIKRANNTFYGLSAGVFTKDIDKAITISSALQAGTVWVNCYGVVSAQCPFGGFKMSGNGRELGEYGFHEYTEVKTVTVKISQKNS

This assay addresses Aldehyde dehydrogenase 1A1 (Homo sapiens) (UniProt P00352). As to the kind of experiment: qHTS Assay for Inhibitors of Aldehyde Dehydrogenase 1 (ALDH1A1).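 As to activity, negative = inhibition: plate controls were no enzyme wells and a reference inhibitor.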 Conditions: Purified ALDH1A1, NADH fluorescence, propionaldehyde substrate; series mostly up to 75.3 µM; activity, negative = inhibition: at the top concentration. A general note: qHTS replaces the single test concentration by a dilution series.
Take `O=C(/C=C/c1cccs1)NCc1cccnc1`: the “activity, negative = inhibition” value was -3.64% (inactive).

On to `Cc1cccc(NC(=O)CSc2nc3c(c(=O)[nH]2)CCCC3)c1C`, for which the “activity, negative = inhibition” value was -4.24% (inactive).

Regarding `COC(=O)C(C(=O)Nc1cccc(Cl)c1C)C1CCCC1` (stereo unspecified), the “activity, negative = inhibition” value was 7.44% (inactive).

Take `CCOC(=O)CN1C(=O)C(O)(CC(=O)c2ccccn2)c2ccccc21` (stereo unspecified): the Potency is 0.224 µM (active).

With `COC(=O)C1=C(C)Nc2ncnn2C1c1cccnc1` (stereo unspecified), the “activity, negative = inhibition” value was 5.06% (inactive).

`O=C(CCCOc1ccc(Cl)cc1Cl)NNC(=O)C1CCC1`: the “activity, negative = inhibition” value was 1.22% (inactive).

Regarding `CCCCN1CCNC1=S`, the “activity, negative = inhibition” value was 5.33% (inactive).

`O=[N+]([O-])c1ccccc1N/N=C1\CCc2ccccc21`: the “activity, negative = inhibition” value is 3.37% (inactive).

`Cc1ccc(C)c(Cn2cnc3c(oc4ccccc43)c2=O)c1`: the “activity, negative = inhibition” value is 2.37% (inactive).

With `Cc1cccc(C(=O)N2CCCN(C(=O)c3cccc(C)c3)CC2)c1`, the “activity, negative = inhibition” value is -5.29% (inactive).

For the molecule `Cc1nnc(SCCCCSc2nnc(C)c(=O)[nH]2)[nH]c1=O`, the “activity, negative = inhibition” value is -9.54% (inactive).

For the molecule `COC(=O)c1sc(=S)n(-c2ccccc2)c1N`, the Potency was 7.08 µM (active).

Turning to `c1ccc2c(CSCc3nc4ccccc4[nH]3)cccc2c1`, the “activity, negative = inhibition” value was 10.2% (inactive).

Regarding `Cc1noc(C)c1S(=O)(=O)N(C)Cc1ccccc1`, the “activity, negative = inhibition” value was 0.615% (inactive).

`CCCCCn1c(SCCC(C)C)nc2c1c(=O)[nH]c(=O)n2C`: the Potency is 22.4 µM (active).

`O=C(Nc1ccc([N+](=O)[O-])cc1)C1(c2ccccc2)CCOCC1`: the “activity, negative = inhibition” value is 4.59% (inactive).

`Cc1ccc(S(=O)(=O)N2CCOCC2)cc1C(=O)OC1CCCCC1=O` (stereo unspecified): the “activity, negative = inhibition” value is -0.864% (inactive).

With `COc1ccccc1CNC(=O)c1cc(=O)c2ccccc2o1`, the “activity, negative = inhibition” value is -6.97% (inactive).

For `NS(=O)(=O)c1ccc(NC(=O)COC(=O)c2ccco2)cc1`, the “activity, negative = inhibition” value was 1.15% (inactive).

On to `COc1cc(/C=C2/C(=O)ON=C2C)ccc1OCc1cccc(F)c1`, for which the Potency was 10 µM (active).

With `O=C(/C=C/c1ccco1)Nc1ccc(Oc2ccccc2)cc1`, the “activity, negative = inhibition” value was 2.63% (inactive).

As to `CCN(C(=O)CSc1ncn[nH]1)c1cccc2ccccc12`, the Potency is 25.1 µM (active).

On to `CNCC(O)CN1CCN(c2ccccc2OC)CC1` (stereo unspecified), for which the “activity, negative = inhibition” value is 3.3% (inactive).

`COc1ccc(-c2nc3c(c4c2C[C@H](c2ccccc2)OC4)CN(C(=O)c2cccnc2)CC3)c(C)c1`: the Potency was 0.355 µM (active).

Turning to `O=C(COC(=O)c1ccccc1)Nc1cccc(S(=O)(=O)N2CCOCC2)c1`, the “activity, negative = inhibition” value was 2.02% (inactive).

Consider `Cn1c(=O)cc(OCC(=O)N2CCN(c3ccccc3F)CC2)c2ccccc21`, for which the “activity, negative = inhibition” value is -15.9% (inactive).

On to `O=C(CCn1ccc([N+](=O)[O-])n1)Nc1nccs1`, for which the “activity, negative = inhibition” value is 1.26% (inactive).

`O=C(c1cc(-c2ccccc2O)on1)N1CCCC1`: the “activity, negative = inhibition” value was -10.4% (inactive).

In the case of `CCOc1ccc(Br)cc1S(=O)(=O)N1CCC(C(=O)O)CC1`, the “activity, negative = inhibition” value is -7.36% (inactive).

On to `O=C(COC(=O)c1cnc(Cl)c(Cl)c1)NCc1ccco1`, for which the Potency is 20 µM (active).

As to `O=C(CCc1ccccc1)NCc1cccnc1`, the “activity, negative = inhibition” value is 3.47% (inactive).

As for `COC(=O)c1ccc(CN2CCN(CCCc3ccccc3)C(CCO)C2)cc1` (stereo unspecified), the “activity, negative = inhibition” value is -0.394% (inactive).

`CN1CC(c2ccccc2)C2(COc3ccccc3C2=O)C12C(=O)Nc1ccccc12` (stereo unspecified): the Potency was 7.94 µM (active).

Turning to `CCOC(=O)CCCN1CC(O)=C(c2nc3ccccc3s2)C1=N`, the “activity, negative = inhibition” value was -13.7% (inactive).

Regarding `Cc1ccc(CN2CCN(Cc3ccccc3-c3ccco3)CC2CCO)o1` (stereo unspecified), the “activity, negative = inhibition” value is 8.18% (inactive).

On to `O=S(=O)(NC1CC1)c1ccc2c3c(cccc13)CC2`, for which the “activity, negative = inhibition” value was -5.31% (inactive).

Regarding `COC(=O)CN1C(=O)N/C(=C/c2ccc(OC)c(C)c2OC)C1=O`, the Potency is 6.31 µM (active).

As to `CCCSC1=C(C#N)C(c2ccccc2C)C(C(=O)OC)C(=O)N1` (stereo unspecified), the “activity, negative = inhibition” value is -13.2% (inactive).

`CN(C)/N=C/c1cc(Cl)cc([N+](=O)[O-])c1O`: the “activity, negative = inhibition” value is -14.1% (inactive).

As for `O=C(NCCSc1ccccc1)c1ccco1`, the “activity, negative = inhibition” value is -13% (inactive).

Take `Cc1ccc(-c2noc(CSc3nnnn3-c3ccccc3)n2)cc1`: the Potency is 7.08 µM (active).

With `O=C(c1ccccc1)c1ccc2nc(N3CCCCC3)c3nncn3c2c1`, the Potency was 12.6 µM (active).

As for `COC(=O)c1ccc(NCC(=O)c2ccccc2)cc1`, the Potency is 11.2 µM (active).

Regarding `O=C(/C=C/c1ccc(Cl)cc1)Nc1ccc(Br)cn1`, the “activity, negative = inhibition” value was 7.71% (inactive).

For the molecule `Cc1c(CN2CCCC(C(=O)c3cccc(Cl)c3)C2)c(=O)n(-c2ccccc2)n1C` (stereo unspecified), the “activity, negative = inhibition” value was 11.4% (inactive).

Consider `COc1cc(N2C(=O)c3ccccc3C2=O)c(Cl)cc1C(=O)OCC(=O)N1CCOCC1`, for which the “activity, negative = inhibition” value is -4.16% (inactive).

Consider `CN(/C(=N/S(=O)(=O)c1cccs1)c1ccccc1)c1ccc(O)cc1`, for which the “activity, negative = inhibition” value was -1.07% (inactive).

On to `N#Cc1ccc(C(c2nnnn2CCc2ccccc2)N2CCCCCC2)cc1` (stereo unspecified), for which the “activity, negative = inhibition” value is -7.57% (inactive).

On to `O=C(O)C1CCN(C(=O)c2cc(F)cc3c2OCOC3)CC1`, for which the “activity, negative = inhibition” value was -4.59% (inactive).

Regarding `CCCOCC(O)CC(CC)C(=O)NNC(=S)Nc1ccccc1` (stereo unspecified), the “activity, negative = inhibition” value was -9.33% (inactive).

On to `O=C(COC(=O)c1cnccn1)Nc1cccc2ccccc12`, for which the “activity, negative = inhibition” value is -5.34% (inactive).

With `Clc1ccc(CSc2nnc3c(n2)[nH]c2ccccc23)cc1`, the “activity, negative = inhibition” value is 7.53% (inactive).

In the case of `Cc1ccc(-n2c(C)cc(C(=O)CN3C(=O)C(=O)N(C4CCCC4)C3=O)c2C)cc1`, the “activity, negative = inhibition” value was 1.53% (inactive).

With `Cc1ccc(OCCCC(=O)N2CCOCC2)c(C)c1`, the “activity, negative = inhibition” value was -7.47% (inactive).

Take `Fc1ccccc1Cn1cnc(NC(=S)NCCc2ccccc2)n1`: the “activity, negative = inhibition” value is 0.197% (inactive).

In the case of `O=C(/C=C/c1ccc(Cl)cc1Cl)NCc1ccco1`, the “activity, negative = inhibition” value is -14.2% (inactive).

In the case of `CCOc1ccc2nc(NC(=O)CSc3nc4c(c(=O)n(C)c(=O)n4C)n3CC)sc2c1`, the “activity, negative = inhibition” value was -1.29% (inactive).

Turning to `CCOC(=O)C1=C(CC)OC(N)=C(C#N)C1c1ccc(F)cc1F` (stereo unspecified), the “activity, negative = inhibition” value was 10.9% (inactive).

Consider `Cc1c(C(=O)N2CCOCC2)[nH]c2ccc(OCc3ccccc3)cc12`, for which the “activity, negative = inhibition” value is -9.79% (inactive).

Consider `Cc1cc(C)cc(OCC(=O)Nc2nc3ccc([N+](=O)[O-])cc3s2)c1`, for which the “activity, negative = inhibition” value was -5.6% (inactive).

As to `O=C(Cc1ccc(Br)cc1)N1CCN(c2ccccn2)CC1`, the “activity, negative = inhibition” value was 3.87% (inactive).

Regarding `CC1=C(C)CC2C(=O)N(c3cccc4ccccc34)C(=O)C2C1` (stereo unspecified), the Potency was 12.6 µM (active).

On to `CCCCNc1nc2c(c(=O)n(C)c(=O)n2C)n1Cc1cccc(OC)c1`, for which the “activity, negative = inhibition” value is 3.24% (inactive).

`O=C(CCC1CCCN(Cc2ccc(O)c(Cl)c2)C1)NCc1ccccc1F` (stereo unspecified): the “activity, negative = inhibition” value is -7.56% (inactive).

Regarding `Cc1cc(/C=C2/SC(=O)N(CC(=O)N3CCCC3)C2=O)ccc1N1CCOCC1`, the “activity, negative = inhibition” value was 5.53% (inactive).

Turning to `O=C(CSc1nnc(-c2ccncc2)n1C1CCCCC1)Nc1ccccc1`, the “activity, negative = inhibition” value was 1.01% (inactive).

As for `Cc1c(Cl)c([N+](=O)[O-])nn1CC(=O)NCC1CCCO1` (stereo unspecified), the “activity, negative = inhibition” value is 7.79% (inactive).

For the molecule `O=C(Cn1c2[n+](c3ccc(C(F)(F)F)cc31)CCCCC2)Nc1c(F)cccc1F`, the “activity, negative = inhibition” value was -14.3% (inactive).

Turning to `CCc1ccccc1NC(=O)Cc1cn(C)c2ccccc12`, the “activity, negative = inhibition” value was 1.76% (inactive).

Take `COc1ccc(C2OC(=O)CC2C(=O)NC(C)C)cc1` (stereo unspecified): the Potency was 15.8 µM (active).

For the molecule `CCOC(=O)c1sc(=S)n2c1[nH]c(=O)c1ccc(C(=O)OC)cc12`, the Potency is 8.91 µM (active).

Source of the values: PubChem BioAssay AID1030 (National Center for Advancing Translational Sciences (NCATS), 2008).
